Source: PubChem BioAssay (National Center for Advancing Translational Sciences (NCATS))
Rab9 prom act: activators of Rab9 promoter; Potency, µM (highest dose often 9.22 µM), actives largely listed as activators; hit rate 2.8% among 320,000; Huh7 Rab9 promoter-luciferase reporter, luminescence, 24 h; also: nearly all actives have a fitted effect of over 60% in size
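Steps: seed 1500 Huh7 Rab9-luc cells per well, rest 2 h at 37 °C; add compound in DMSO; incubate 24 h; add luciferase reagent, 10 min ambient; read luminescence.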
KinaseGlo FLuc: blocks Kinase-Glo luciferase, a counter-screen artifact. Kinase-Glo luciferase, ATP luminescence, 8 min. AID 1379. Potency, µM (series often up to 38.3 µM), actives largely listed as inhibitors. Q27757. hit rate 0.28% among 200,000; also: nearly all actives have a fitted effect of over 60% in size
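Luminescence was the read-out, taken after 8-minute incubation at ambient temperature. Luciferase turned over luciferin with 10 uM ATP in imidazole pH 7.2 buffer containing KCl, MgCl2, Tween 20 and BSA.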
FLuc counter: counter-screen for miR-21 project: firefly luciferase inhibitors or activators | P08659 | Potency, µM (titrated, usually from 57.5 µM), hits mostly inhibitors | hit rate 6.9% among 360,000 | purified FLuc, Km substrates, luminescence inhibition; also: nearly all actives have a fitted effect of over 55% in size
Target sequence (P08659 whole entry, looked up): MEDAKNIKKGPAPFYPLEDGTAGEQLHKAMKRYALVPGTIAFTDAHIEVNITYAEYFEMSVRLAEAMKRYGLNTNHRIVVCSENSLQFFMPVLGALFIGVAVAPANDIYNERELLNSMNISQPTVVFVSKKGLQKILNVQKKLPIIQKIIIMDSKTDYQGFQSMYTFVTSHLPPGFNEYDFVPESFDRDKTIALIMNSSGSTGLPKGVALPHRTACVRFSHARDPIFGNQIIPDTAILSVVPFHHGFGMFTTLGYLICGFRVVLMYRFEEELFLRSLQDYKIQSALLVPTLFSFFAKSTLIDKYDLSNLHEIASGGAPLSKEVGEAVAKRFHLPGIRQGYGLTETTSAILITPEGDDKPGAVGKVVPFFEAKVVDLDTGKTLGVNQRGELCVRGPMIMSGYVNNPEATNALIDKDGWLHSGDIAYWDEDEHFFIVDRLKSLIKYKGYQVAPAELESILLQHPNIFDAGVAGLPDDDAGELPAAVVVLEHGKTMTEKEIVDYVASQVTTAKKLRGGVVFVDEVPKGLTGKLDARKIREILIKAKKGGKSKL
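Biochemical qHTS of compounds, final roughly 60 µM downward over six points, against 10 nM purified firefly luciferase using Km concentrations of substrates (10 uM D-luciferin, 10 uM ATP) in Tris acetate pH 7.5 buffer; luminescence output.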
SMN2 splice up: increases expression of the SMN2 splice variant | HEK293 SMN2-luciferase splicing reporter, luminescence, 30-36 h | Potency, µM (top dose mostly 46.1 µM), usual class: activators | hit rate 2.8% among 210,000; also: nearly all actives have a fitted effect of over 55% in size
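HEK293 cells carry an SMN2 minigene-luciferase reporter in which exon 7 inclusion puts luciferase in frame. Cells were seeded at 2000 cells/well, attached for 10-12 hours, then exposed to compounds for 30-36 hours at 37C before ONE-Glo luminescence.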
ELG1 genotox: genotoxicity induction in ELG1-luciferase HEK293T cells | Potency, µM (top dose mostly 46 µM), actives largely listed as activators | AID 504466 | HEK293T ELG1-luciferase reporter, luminescence, 16 h | hit rate 1.3% among 330,000; also: nearly all actives have a fitted effect of over 60% in size
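Reporter readout depends on ELG1 protein level, which increases with genetic stress. After 16 hr compound exposure at 37 °C, luciferase activity was quantified using ONE-Glo.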
NPC1 promoter act: activators of NPC1 promoter | Huh7 NPC1 promoter luciferase reporter, 24 h | Potency, µM (top dose mostly 9.22 µM), usual class: activators | hit rate 2.4% among 320,000; also: nearly all actives have a fitted effect of over 60% in size
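Quantitative HTS used a cell-based reporter: Huh7 cells stably bearing the NPC1 promoter upstream of luciferase were treated with compounds for 24 h, and promoter activation was read as luminescence.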
Hits are given with their value; i = inactive; ? = inconclusive; nt = no result given; [ ] = dose if it differs, or a comment. In the library only some 7.4% were active in any assay of this set; here they are far more common. Calls follow the shape of the dose curve; as a rule, active = well fitted curve in the direction sought with a large enough effect; inconclusive = small, poorly fitted or top-dose-only effect, or another doubt; inactive = no such curve, though single readings can be large; an effect the other way counts as inactive or inconclusive.

SMILES	Rab9 prom act	KinaseGlo FLuc	FLuc counter	SMN2 splice up	ELG1 genotox	NPC1 promoter act
C/C(=N\NC(=O)c1ccccc1[N+](=O)[O-])c1c(O)cc(C)oc1=O	i	i	i	i	i	i
Cc1cc(C(=O)COc2ccc(Cl)cc2Br)c(C)n1C	?	i	21.3µM	i	i	i
Cc1cc(C(=O)CN2C(=O)CCC2=O)c(C)n1Cc1ccccc1	i	i	?	i	?	i
CCc1nnc(NC(=O)C23CC4CC(CC(C4)C2)C3)s1	?	nt	11µM	nt	?	?
COC(=O)C1=C(C)NC(=O)/C1=C\c1cc(C)n(-c2ccccc2)c1C	?	i	11µM	i	i	i
CCCCCCOC(=O)Sc1nc2ccccc2o1	i	i	24µM	i	i	i
COc1ccccc1CCNC(=O)c1ccc(Br)s1	i	nt	13µM	nt	i	i
Cc1ccsc1/C=N\NC(=O)c1cc(C(C)(C)C)[nH]n1	2.82µM	i	12µM	11.2µM	?	2.82µM
O=C1Cc2ccccc2C(=O)N1c1ccccc1	i	nt	i	nt	i	i
NC(=O)CSc1nc(C2CC2)nc2sc3c(c12)CCCC3	2.51µM	i	1.51µM	nt	9.2µM	2.82µM
c1ccc(CSc2nnc(-c3c[nH]c4ccccc34)o2)cc1	?	i	8.49µM	?	?	?
O=C(N=Nc1c(O)[nH]c2ccccc12)c1cccs1	2.5µM	?	2.1µM	11µM	i	?
CCCCn1c(=O)[nH]c2nc3cc(N)ccc3nc2c1=O	3.2µM	i	i	?	i	?
NC(=O)c1cccnc1Nc1ccccc1F	i	i	i	i	?	i
Cc1cccc(Nc2n[nH]c(C)c2[N+](=O)[O-])c1	3.16µM	i	15.1µM	?	5.8µM	2.51µM
C/C(=N/Nc1nc(C)cc(=O)[nH]1)C(=O)O	nt	i[7.66 µM]	nt	i[9.22 µM]	nt	nt
Nc1nc(CN2CCCCCC2)nc(Nc2ccccc2)n1	i	i	i	i	i	i
CCC(C(=O)OCC(=O)Nc1ccc(F)cc1)c1ccccc1 (configuration not stated)	i	nt	i	nt	i	i
CCn1c(C)nc2cc(C(=O)N/N=C/c3cccc(O)c3O)ccc21	i	nt	8.5µM	nt	?	i
O=c1c2sc3ccccc3c2n(Cc2ccc(F)cc2)c(=O)n1Cc1ccccc1	nt	nt	i	i	nt	nt
Cc1noc(-c2ccc(-c3noc(-c4ccc(F)cc4)n3)cc2)n1	nt	nt	i	nt	nt	nt
Cc1csc(NC(=O)Cc2ccccc2Cl)n1	5.01µM	nt	16.9µM	nt	?	?
CC1Oc2ccccc2C=C1/C=N/NC(=O)[C@@H](C)NC(=O)OC(C)(C)C (some centres not stated)	i	nt	i	nt	i	i
Cc1ccc(C(=O)/C=C/c2ccco2)c(O)c1	i	i	9.5µM	i	?	i
COc1ccc(NC(=O)C2=C(C)C(=O)OC23CCN(C(C)C)CC3)cc1Cl	nt	nt	i	nt	nt	nt
SMILES	Rab9 prom act	KinaseGlo FLuc	FLuc counter	SMN2 splice up	ELG1 genotox	NPC1 promoter act
CCCN1C(=O)C2(c3ccccc31)c1c(oc3ccc(C)cc3c1=O)C(=O)N2CCOC (configuration not stated)	nt	nt	i	i	nt	nt
CC(=O)OCC(=O)[C@@]1(O)CCC2C3C[C@H](C)C4=CC(=O)C=CC4(C)C3C(O)CC21C (some centres not stated)	nt	i	nt	nt	nt	nt
O=C1NN(c2ccccc2)C(=O)/C1=C\c1ccccc1	i	nt	17µM	nt	i	i
Cc1cccc(NS(=O)(=O)c2ccc3c(c2)CC(C)N3C(=O)C2CCC2)c1C (configuration not stated)	nt	nt	i	nt	nt	nt
CC(C)c1ccc(NC(=O)C2=CC=CN3CCS(=O)(=O)N=C23)cc1	i	nt	?	nt	?	i
O=C(N/N=C/c1cccc(O)c1)c1ccc(COc2cccc3cccnc23)cc1	i	i	17µM	i	i	i
COc1ccc(/C=N/NC(=O)c2ccccc2O)cc1COc1ccccn1	i	nt	i	nt	i	i
CCOc1cc(NC(=S)Nc2cccc(OC)c2)c(OCC)cc1NC(=O)C1CC1	i	i	15µM	i	i	i
COc1ccc(C(=O)/C=C/c2ccccc2)c(O)c1	?	i	6.01µM	i	i	?
O=C(CCN1C(=O)C2CCCCC2C1=O)Nc1nc2ccc(F)cc2s1 (configuration not stated)	0.398µM	nt	0.849µM	nt	?	0.631µM
CCNc1nc(-c2ccc(Cl)cc2)cs1	2.2µM	i	3.4µM	i	?	3.5µM
CCCCc1cc(=O)oc2cc(C)cc(OCC(=O)Nc3ccccn3)c12	2.5µM	nt	8.5µM	nt	?	2µM
Cn1c(=O)c2ncn(CC(=O)Nc3cccc(-c4nc5ccccc5s4)c3)c2n(C)c1=O	?	i	3.8µM	i	i	3.2µM
CCN(CCO)C[C@H]1CCC[C@H]2CCCC[C@@H]21	nt	i[7.66 µM]	nt	i[9.22 µM]	nt	nt
COc1ccccc1Nc1nn2c(=O)c3ccc(C(=O)NCCC4=CCCCC4)cc3nc2s1	nt	nt	i	nt	nt	nt
Cc1c(OCc2ccc([N+](=O)[O-])cc2)ccc2c3c(c(=O)oc12)CCC3	1µM	i	?	5.62µM	?	1.12µM
O=C(COC(=O)c1cccnc1)Nc1cccc(Cl)c1	i	i	i	i	i	i
COC(=O)c1ccc(/C=N/OCC(=O)NC2CCCC(C)C2C)cc1 (configuration not stated)	i	i	i	i	i	i
CN=C1S/C(=C\c2cc(C)n(-c3ccccc3F)c2C)C(=O)N1C	1.6µM	i	0.34µM	i	?	?
Nc1ccc2c(c1)nnn2-c1ccccc1	i	nt	?	nt	i	?
CCCn1c(N)c(C(=O)CSc2nc3ccccc3s2)c(=O)[nH]c1=O	i	i	i	13µM	i	i
Cc1cc(C)c2c(N)c(C(=O)Nc3nccs3)sc2n1	1µM	i	0.338µM	?	0.326µM	?
O=C(CSc1nnc(NC(=O)c2ccccc2)s1)NCc1ccco1	3.16µM	nt	4.78µM	nt	?	2.82µM
CC(C)[C@@H](CC(=O)N[C@@H]1CCCC[C@H]1C(=O)N[C@H](CC(=O)N[C@@H](CCC(=O)O)CC(=O)O)Cc1ccccc1)NC(=O)C[C@H](Cc1c[nH]c2ccccc12)NC(=O)[C@@H]1CNCC[C@H]1N	nt	i	nt	i	nt	nt
COc1ccc(-c2cc(-c3ccc(OC)c(OC)c3)n[nH]2)c(O)c1	?	i	5.36µM	22.4µM	5.8µM	?
O=C1c2ccccc2C(=O)c2c1ccc(C(=O)O)c2-c1ccc2ccccc2c1	nt	i[7.66 µM]	nt	i[9.22 µM]	nt	nt
Nc1nc(-c2ccc3c(c2)CCO3)cs1	?	i	?	10µM	i	i
Cc1ccc(NC(=O)NCCCN2CCCC2=O)cc1	i	i	?	i	?	i
